Records with an inconclusive call do not appear. Active and inactive are the calls of the source. Calls come from the whole dose curve; as a rule, active = well fitted inhibition curve with a large enough effect; inconclusive = small, poorly fitted or top-dose-only effect; inactive = flat fitted curve, though single readings scatter.
% is set by controls: 0 for no effect and ±100 for the full control effect; potency is the fitted concentration of half-maximal effect.

The nature of the assay: P-glycoprotein substrates identified in KB-8-5-11 adenocarcinoma cell line, qHTS therapeutic library screen (AID 1346987). Note: nearly all actives have a fitted effect of over 65% in size. The following applies: KB-8-5-11 (P-gp overexpressing) viability, CellTiter-Glo, 72 h; series mostly up to 44.5 µM; activity change, negative = cytotoxicity: at the top concentration. The procedure, abridged:
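KB-8-5-11: colchicine-selected sub-line of KB-3-1 over-expressing P-gp; assay medium lacked colchicine. 72 h drug exposure at 37 degree C, CellTiter-Glo.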
Background: In qHTS, concentration-response curves come from the screen itself.
Take `COc1c2c(c(C)c3c1C(=O)OC3)O[C@@]1(C)C[C@@H](OC(C)=O)[C@]34O[C@](OC)(CC[C@]3(C)[C@H]1C2)OC4(C)C`: the “outcome” value is “inactive [at 17.3 µM]”. In the case of `CC1(C)S[C@@H]2[C@H](NC(=O)C(C(=O)Oc3ccc4c(c3)CCC4)c3ccccc3)C(=O)N2[C@H]1C(=O)O` (stereo partly drawn), the “activity change, negative = cytotoxicity” value is 9.54% (inactive). Take `COc1ccnc(CS(=O)c2nc3cc(OC(F)F)ccc3[nH]2)c1OC` (stereo not drawn): the “activity change, negative = cytotoxicity” value was -22.9% (inactive).

For `CCCN1CCC=C(c2cc(-c3ccc(C)cc3)no2)C1`, the “activity change, negative = cytotoxicity” value was -4.34% (inactive). Turning to `COc1cc(-c2cn(C3CCc4c(F)cccc4N(CC(F)(F)F)C3=O)nn2)ccc1-n1cnc(C)c1` (stereo not drawn), the “activity change, negative = cytotoxicity” value was -14% (inactive). Take `C=C(C)C(=O)OC1CC2(C)OC(=CC2=O)C(=C)CC2OC(=O)C(=C)C12` (stereo not drawn): the Potency is 10.1 µM (active).

Consider `O=C(Nc1ccc(C(O)(C(F)(F)F)C(F)(F)F)cc1)c1ccc(C(F)(F)F)cc1`, for which the Potency was 18.4 µM (active). Consider `CCNC(=O)N1CCCN(c2ccc(C(=O)NCCc3ccc(Cl)cc3Cl)cc2NC(=O)c2cccc(Cl)c2)CC1`, for which the “activity change, negative = cytotoxicity” value was -21.8% (inactive). The same measure, in the same setting: in the case of `OC[C@H]1O[C@@H](OC/C=C/c2ccc(O)cc2)[C@H](O)[C@@H](O)[C@@H]1O` it was -5.86% (inactive). On to `CCC(CC)Nc1nc(C)c(-c2ccc(OC(F)(F)F)cc2OC)nc1OC`, for which the “activity change, negative = cytotoxicity” value is -0.463% (inactive). In the case of `Cc1c(C(=O)Nc2ccc(N3CCC(N4CCOCC4)CC3)c(C#N)c2)cnn1-c1ccc(Cl)cc1`, the Potency was 0.82 µM (active). As to `CCCCOc1ccc(S(=O)(=O)n2c(C)nc3ccccc32)cc1`, the “activity change, negative = cytotoxicity” value was -17.3% [at 17.3 µM] (inactive). With `C=C1/C(=C/C=C2\CCC[C@@]3(C)C2CCC3[C@H](C)/C=C/[C@@H](O)C2CC2)C[C@@H](O)C[C@@H]1O` (stereo partly drawn), the “activity change, negative = cytotoxicity” value is -13.4% (inactive).

These data come from PubChem BioAssay (NCATS).
